Potency and affinity values are given separately. Calls of active or inactive are those of the source.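 The calls were made as follows: active = cell killing with a fitted half-effect concentration at or below twice the top valid dose; inconclusive = flat curve with 30 to 70 percent drop, or poor fit; inactive = the rest.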

A short description of the assay: HEK293T cell cytotoxicity, dose response, cytotoxicity control, ATP luminescence, cherry-pick, set 6 (AID 1053126). Particulars: HEK293T viability, CellTiter-Glo ATP luminescence, 72 h; series mostly up to 26 µM. A general note: ATP-based viability assays read luminescence as a measure of living cells.
For `COc1ccc(C2C3=C(CC(C)(C)CC3=O)N(C)C3=C2C(=O)CC(C)(C)C3)cc1`, the call was inactive.

Take `O=C(O)c1ccc(N2N=C(c3ccccc3)CC2c2ccccc2)cc1` (stereo not drawn): the result was inactive.

Turning to `CCN(CC)c1ccc2cc(C(N)=O)c(=O)oc2c1`, the outcome was inactive.

For `COc1ccccc1N1CCN(C2CCC(C)CC2)CC1` (stereo not drawn), the molecule was classed as inactive.

For the molecule `COCCN1C=C(C(=O)OC)C(c2ccc(Cl)cc2)C(C(=O)OC)=C1`, the call was inactive.

As to `Cc1cccn2c(=O)c3cc(C#N)c(=NC(=O)c4cccs4)n(CC(C)C)c3nc12`, the outcome was inactive.

Consider `CC1=C(C(=O)N2CCN(c3cc(C)ccc3C)CC2)C2(CCCCC2)OC1=O`, for which the call was inactive.

Regarding `COc1ccc(C2CC(c3cccs3)=NN2c2nc(C)c(C(C)=O)s2)cc1OC` (stereo not drawn), the result was inactive.

`Cc1cc(CNC(=O)c2ccc3c(c2)OCO3)c2ccccc2n1`: the result was inactive.

In the case of `Cc1cc(=O)oc2cc(OC(=O)c3cncc(Br)c3)ccc12`, the molecule was called inactive.

Consider `Cc1ccc(S(=O)(=O)CCC(=O)OCC(=O)Nc2cccc(S(=O)(=O)N3CCCCC3)c2)cc1`, for which the call was inactive.

For `COCCCOc1cc(NCc2ccccc2)c2ncn(C(C)C)c2c1`, the call was inactive.

For `O=C(C1=NN(c2ccccc2)C2C(=O)N(c3ccccc3)C(=O)C12)c1ccccc1` (stereo not drawn), the molecule was classed as inactive.

`CC(=O)c1cccc(-c2ccnc3c2CC(C(=O)NCc2ccc(F)c(F)c2)O3)c1` (stereo not drawn): the molecule was called inactive.

Turning to `Cc1oc(/N=C/c2ccc(O)cc2O)c(C#N)c1C`, the molecule was classed as inactive.

As for `CC(=O)Oc1ccc2cc(-c3nc4ccccc4n3C)c(=O)oc2c1`, the result was inactive.

Take `CCn1c(=N)c(S(=O)(=O)c2ccccc2)cc2c(=O)n3ccccc3nc21`: the molecule was classed as inactive.

For `O=C(c1cccc(Cl)c1)N1CCC(=O)N(C(COCc2ccccc2)Cc2ccccc2)CC1` (stereo not drawn), the outcome was inactive.

On to `CCOc1ccc2nc(NCCCNS(=O)(=O)c3ccc(C)cc3)c(C#N)cc2c1`, for which the molecule was called inactive.

Regarding `Cc1cccn2c(=O)c(/C=C(\C#N)C(=O)NC3CCS(=O)(=O)C3)c(N3CCC(C(N)=O)CC3)nc12` (stereo not drawn), the molecule was called inactive.

On to `Cn1cc(C(c2ccccc2OCC(=O)O)c2cn(C)c3ccccc23)c2ccccc21`, for which the call was inactive.

With `Cc1oc(/N=C/c2ccc(F)cc2)c(C#N)c1C`, the molecule was called inactive.

For `CCC(=O)N1C(C(=O)NCc2ccc(OC)cc2)CSC1c1ccc(OC)cc1` (stereo not drawn), the outcome was inactive.

On to `COc1ccc(C2C(C#N)=C(N)Oc3cc(O)ccc32)cc1Cl` (stereo not drawn), for which the molecule was classed as inactive.

As for `CCCN1CCc2c(sc(NC(=O)C3CCN(S(=O)(=O)c4cccs4)CC3)c2C(N)=O)C1`, the call was inactive.

On to `CCOCCCNc1nc2nc3ccc(C)cn3c(=O)c2cc1C(=O)NCC1CCCO1` (stereo not drawn), for which the molecule was called inactive.

As for `CCCOc1ccc(NC(=O)c2c(-c3ccccc3)noc2C)cc1`, the call was inactive.

Regarding `N#Cc1c2ccc(OCC(N)=O)cc2n2ccccc12`, the molecule was called inactive.

Regarding `Cn1cnc(S(=O)(=O)Nc2ccc(OC(F)(F)F)cc2)c1`, the molecule was called inactive.

Consider `Cc1c(C(=O)NCc2cccc([N+](=O)[O-])c2)sc(=O)n1Cc1cccc(F)c1`, for which the call was inactive.

Take `CCCOc1ccccc1/C=C1\SC(N)=NC1=O`: the molecule was called inactive.

With `CCOc1ccc(NC(=O)CN(C)C(=O)CCCNC(=O)c2ccc(Cl)cc2)cc1OCC`, the molecule was called inactive.

`O=C(NNc1cc(N2CCCC2)nc(N2CCCC2)n1)c1ccc([N+](=O)[O-])cc1`: the molecule was called inactive.

For `CN1CCN(c2nc3ccccn3c(=O)c2/C=C(\C#N)S(=O)(=O)c2ccccc2)CC1`, the molecule was called inactive.

For the molecule `CCC(C)NC(=S)N1CCN(Cc2ccc3c(c2)OCO3)CC1` (stereo not drawn), the outcome was inactive.

In the case of `CCOC(=O)C(NC(=O)c1ccccc1)(OCC1(CC)COC1)C(F)(F)F` (stereo not drawn), the call was inactive.

For `COc1ccc(C(=O)c2sc3nc(-c4ccc(OC)cc4)ccc3c2N)cc1`, the call was inactive.

As to `COCCCn1c(=N)c(C(=O)NC2CCCCC2)cc2c(=O)n3ccccc3nc21`, the call was inactive.

Values taken from PubChem BioAssay AID1053126 (Broad Institute, 2014).
